DRD3 agonist – D3 dopamine receptor (human) agonism; 410,000 compounds, 0.58% hits; D3R DiscoveRx beta-arrestin cells, luminescence, 90 min; P35462; max activation, %; in the data active = max activation above about 30%; also: 0% is about no effect
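Cells at 1500/well, incubated overnight, then treated with pinned compounds (dopamine as control) for 90 min at 37 degrees C. DiscoveRx reagent added for 30 - 60 minutes at room temperature; luminescence read.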
DRD3 antagonist – D3 dopamine receptor (human) antagonism | 360,000 compounds, 2.5% hits | max response, negative = inhibition, % | P35462 | D3R cells, DiscoveRx beta-arrestin luminescence, antagonist mode; stronger effect = lower value; in the data active = max response below about -50%; also: % is scaled to controls: 0 for no effect and ±100 for the full control effect
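Cells expressing the human receptor were seeded at 1500 cells/well, incubated overnight at 37 degrees C in 5% CO2, then exposed to library compounds with dopamine controls for 90 minutes at 37 degrees C before luminescent detection.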
D1 antag – antagonists of human D1 dopamine receptor | 360,000 compounds, 3.2% hits | activity change, negative = inhibition, % at 10 µM | HEK293 TREx D1 cells, calcium flux, dopamine EC80; stronger effect = lower value | AID 504652; in the data active = activity change below about -30%; also: % is scaled to controls: 0 for no effect and ±100 for the full control effect
Target sequence (P21728 whole entry, looked up): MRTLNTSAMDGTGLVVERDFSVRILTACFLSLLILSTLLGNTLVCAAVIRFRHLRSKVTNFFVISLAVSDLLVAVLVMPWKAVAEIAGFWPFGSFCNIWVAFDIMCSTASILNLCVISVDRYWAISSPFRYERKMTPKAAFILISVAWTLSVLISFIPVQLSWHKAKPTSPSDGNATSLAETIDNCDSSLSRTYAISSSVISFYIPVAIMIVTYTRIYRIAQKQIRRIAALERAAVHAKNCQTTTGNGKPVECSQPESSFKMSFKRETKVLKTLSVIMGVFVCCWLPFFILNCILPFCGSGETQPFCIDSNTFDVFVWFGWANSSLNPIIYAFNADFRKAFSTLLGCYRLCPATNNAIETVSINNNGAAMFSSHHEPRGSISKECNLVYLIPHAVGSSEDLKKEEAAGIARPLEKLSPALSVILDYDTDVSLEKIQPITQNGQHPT
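Using tetracycline-induced force-coupled D1 Hek293 cells and a calcium dye, signals were followed for 180 s after compound, then for 180 s after EC80 dopamine, to detect inhibitors.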
D1 PAM – human D1 dopamine receptor positive modulation. P21728. HEK293 TREx D1 cells, calcium flux, dopamine EC20 potentiation. potentiation, % at 10 µM. 360,000 compounds, 0.036% hits; in the data active = potentiation above about 30%; also: 0% is about no effect
D1 ag – agonists of human D1 dopamine receptor; 360,000 compounds, 1% hits; P21728; activation, % at 2 µM; HEK293 T-REx D1 cells, calcium flux, agonist mode; in the data active = activation above about 30%; also: 0% is about no effect
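Tetracycline-induced HEK293 TREx D1 cells, force-coupled to calcium signalling, were dye-loaded with a no-wash calcium kit. Compound was pin-added after a 10 s baseline. Fluorescence was read kinetically at 1 cycle/s for 180 s, with calcium rises flagged as agonism.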
The depositor's hits bear a star; ? = inconclusive; . = no result shown. Only some compounds are listed: those with a hit (about 6% of all), similar ones and a draw of the others.

SMILES | DRD3 agonist | DRD3 antagonist | D1 antag | D1 PAM | D1 ag
CCN(CC)c1ccc(NC(=O)c2cc(S(=O)(=O)N3CCc4ccccc43)cn2C)c(C)c1 | -9 | . | -34* | -3 | 1
Cc1ccc2nc(Cl)c3cc(C(=O)NCCCN4CCCC4)sc3c2c1 | -11 | -59* | -18 | 7 | -1
COc1ccccc1/C=N/NC(=O)CC(=O)Nc1ccc(Cl)c(Cl)c1 | -2 | -65* | 48 | -4 | 0
COc1ccc(S(=O)(=O)N2CCCCC2)cc1NC(=O)c1[nH]c(C)c(C(C)=O)c1C | -20 | -1 | . | . | .
COc1ccc2[nH]cc(CCNC(=O)Cc3ccc(Br)cc3)c2c1 | 0 | 7 | 7 | 3 | 6
COC(=O)[C@@H](NC(=O)c1ccc(OC2CCN(Cc3ccccn3)CC2)cc1)C(C)C | -3 | -25 | 1 | -1 | 4
COc1ccc(-c2cc3ccc(O)c(CN4CCCC4)c3oc2=O)cc1OC | -8 | . | -5 | 2 | 4
COC(=O)CCSc1cc(NCCOC(C)=O)c([N+](=O)[O-])c2nonc12 | -3 | -12 | 3 | -7 | 0
CC(=O)c1cccc(NC(=O)c2cc(-c3ccc(Cl)s3)nc3ccccc23)c1 | 11 | . | -6 | 0 | 10
CN1CCCC1CCNS(=O)(=O)c1ccc(Br)cc1 (configuration not stated) | 3 | 0 | -33* | -13 | 6
CC1CC(C)(C)NC(=S)N1CCCC(=O)Nc1ccc(Cl)cc1 (configuration not stated) | -9 | 2 | -30 | -6 | -1
CSc1ccccc1OC1CCN(Cc2ccccc2)CC1 | -33 | -92* | -88* | -8 | 15
COC(=O)CCC(=O)Nc1cccc(C(=O)Nc2cccc(Cl)c2)c1 | 0 | 13 | 7 | -2 | 31*
C/C(=N\Nc1ccc(S(=O)(=O)Nc2ccc(Cl)cc2)cc1[N+](=O)[O-])c1ccc(N2CCOCC2)cc1 | -1 | ? | 6 | 5 | -1
COc1cc(C2NC(=O)N(C)C3=C2C(=O)N(c2ccccc2)C3)ccc1O (configuration not stated) | 4 | . | -20 | -2 | 0
O=C(c1cccc(F)c1)N1CCN(Cc2c[nH]c3ccccc23)CC1 | -14 | -8 | -55* | -5 | 1
CCOc1ccc(CCNC(c2nnc(-c3ccccc3)o2)c2ccccc2Cl)cc1OCC (configuration not stated) | -10 | . | -12 | 0 | 26
CC(=O)N1CCc2c(sc3c2c(=O)n(-c2ccccc2Cl)c(=O)n3C)C1 | 31* | . | 16 | -3 | 5
CCCCN(CC)CCNC(=O)CCn1cnc2onc(-c3ccc(F)cc3)c2c1=O | -21 | . | -25 | -6 | 32*
C/C(=N\NC(=S)Nc1cccc(C)c1)c1ccccc1 | -1 | -52* | -1 | -6 | 2
O=[N+]([O-])c1ccc(O)c(N=Cc2sc3ccccc3c2O)c1 | -26 | -83* | 16 | 2 | 27
CS(=O)(=O)N1CCN(c2ccc(NC(=O)c3ccc(-c4ccc(Cl)cc4)o3)cc2)CC1 | -5 | 8 | -2 | -3 | -1
CCN(CC)c1nc(C)c(C(=S)Nc2cc([N+](=O)[O-])ccc2Cl)s1 | -5 | ? | -3 | -4 | 39*
NC(=Nc1ccc(Br)cc1)c1ccccc1 | -1 | 21 | -39* | 0 | 45*
Cc1nn(-c2ccc(N3CCCCC3)nn2)c(C)c1CCC(=O)NCc1ccc(OC(C)C)cc1 | -11 | . | -8 | 2 | 2
SMILES | DRD3 agonist | DRD3 antagonist | D1 antag | D1 PAM | D1 ag
COc1ccc(OC)c(CCNC(=O)c2cc3c(s2)-c2c(C)cccc2OC3)c1 | -12 | . | -4 | 0 | 2
O=C(c1cccc(Cl)c1)C1CCCN(S(=O)(=O)c2ccccc2)C1 (configuration not stated) | 4 | 21 | -54* | -3 | 0
COc1cc(NC(=O)Cn2c(SCc3ccc(F)cc3)nc3cccnc32)cc(OC)c1 | -3 | . | -3 | -4 | 15
Cc1ccc(C(=O)Nc2nnc(SCc3cc(=O)c4c(C)ccc(C)c4[nH]3)s2)cc1 | -8 | . | -3 | 1 | 0
CC(=O)Nc1ccc(C(=O)Nc2nc(-c3cccnc3)cs2)cc1 | -7 | 10 | -16 | -4 | -2
Cc1cccc(-c2nnc(-c3cccc(NC(=O)Cc4cccs4)c3)o2)c1 | 31* | 34 | -40* | 1 | 4
CC(=O)c1ccc(NC(=O)c2cn(C)c(=O)c3ccccc23)cc1 | -11 | -5 | -7 | 2 | 0
O=C(Nc1ccc(Cl)c(C(F)(F)F)c1)NC1CC2CCCC(C1)N2Cc1ccccc1 (configuration not stated) | -19 | -84* | -7 | -6 | 12
Cc1ccc(NC(=O)C2CCCN2S(=O)(=O)c2cccc3cccnc23)cc1C (configuration not stated) | 16 | . | -6 | -3 | -2
CCC(=O)N1CCc2cc(S(=O)(=O)CCC(=O)N3CCN(c4cc(C)ccc4C)CC3)ccc21 | -4 | . | 1 | 1 | 0
Cc1cccc(/N=C/c2sc3ccccc3c2O)n1 | 4 | -21 | 3 | -6 | 52*
CCCCCc1cc(=O)oc2c(C(CCN3CCCC(C)C3)c3cc(OC)c(OC)c(OC)c3)c(OC)cc(OC)c12 (configuration not stated) | -61 | ? | -47* | -10 | 22
Cc1ccc([N+](=O)[O-])c(OCCN2CCNCC2)c1 | 27 | -62* | 3 | -13 | 1
Cc1ccc(C)c(N2CCN(CCCNC(=O)Cn3c(=O)c4cccn4c4cccnc43)CC2)c1 | -22 | -98* | 10 | -1 | 4
O=C(COc1ccc(/C=N/NC(=O)c2ccncc2)cc1)Nc1ccccc1 | -8 | -4 | -5 | -2 | 1
CC(=O)N1CCc2c(sc3c2c(=O)n(-c2cc(Cl)ccc2C)c(=O)n3C)C1 | -4 | . | -6 | -2 | 7
Cc1cc(Br)ccc1SCC(=O)OCC(=O)NC(C)c1ccccc1 (configuration not stated) | 3 | 0 | -2 | -5 | 2
CN(Cc1ccccc1)c1ccc(-c2nc(-c3ccncc3)no2)cc1[N+](=O)[O-] | 57* | . | -3 | -1 | 0
Oc1ccc(-c2nc3ccccc3s2)c(O)c1 | -3 | 37 | -37* | -2 | 1
CCC(CN)CC(C)CCNCC(O)CNCC(C)CC(CC)CN (configuration not stated) | -6 | . | . | . | .
Cc1nn2c(=O)cc(COC(=O)c3cccc(NC(=O)COc4ccccc4C)c3)nc2s1 | 21 | . | -15 | -1 | -1
COc1ccc2nc3sc(C(=O)Nc4cc(Cl)c(OC)cc4OC)cc3cc2c1 | -3 | . | -4 | 2 | 3
COc1ccc(CCNC(=O)CCCn2nc(C)c3sc4ccccc4c3c2=O)c(OC)c1 | 5 | . | -8 | -2 | 1
O=C(NCc1cccnc1)/C(=C/c1ccc([N+](=O)[O-])cc1)NC(=O)c1ccccc1 | 31* | -3 | . | . | .
COc1ccc(N2CC3=C(C2=O)C(c2ccc(O)c(OC)c2)NC(=O)N3C)cc1 (configuration not stated) | 0 | . | 2 | -1 | 0
CCCc1cc(=O)[nH]c(Nc2ccc(OCC)cc2)n1 | 2 | . | -84* | 4 | 9
CCN1CCN(C(=O)Cn2c(=O)sc3ccccc32)CC1 | 4 | -98* | 9 | 0 | 5

Bioassay records: PubChem, National Center for Advancing Translational Sciences (NCATS)
